# TR SRC2 fluor cs = alters Texas Red total fluorescence, flagging assay interference. TRb/SRC2 Texas Red total fluorescence interference. Potency, µM (highest dose often 106 µM), for inactives: at the highest dose fluorescence change, negative = quenching. 280,000 compounds, 0.29% hits; active = well fitted curve in either direction with a large enough effect; inconclusive = small, poorly fitted or top-dose-only effect
#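 Human TRβ ligand-binding domain (0.6 uM) and Texas Red SRC2 peptide (20 nM) in Tris buffer with 1 uM T3 and 5% DMSO were incubated with pinned compound for 5 hr at ambient temperature. Total fluorescence was computed as S + 2P (555/632 nm).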
# Tau fluor cs = counter-screen for tau fibril formation inhibitors. 280,000 compounds, 0.93% hits. AID 1463. Potency, µM (highest dose often 57.7 µM), inactives show at the top dose activity change, negative = decrease. tau K18 P301L Alexa594 fluorescence, heparin fibrillization; also: nearly all actives have a fitted effect of over 55% in size
#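 Human tau K18 P301L (15 uM unlabeled, 0.24 uM Alexa 594-labeled) in 100 mM sodium acetate pH 7 with 20 uM heparin, 6 hr at 37 C. ThT 30 uM added, 1 hr ambient; Alexa 594 FP and total fluorescence read at 555/632 nm.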
# Tau ThT inhib = tau fibrillization inhibition (ThT binding); Potency, µM (top dose mostly 57.4 µM), for inactives: top-dose activity, negative = inhibition, usual class: inhibitors; AID 1460; P10636; 270,000 compounds, 2.1% hits; recombinant tau K18 P301L, heparin-induced fibrillization, ThT fluorescence; also: nearly all actives have a fitted effect of over 55% in size
# Target sequence (P10636 561-689 P618L limits assumed): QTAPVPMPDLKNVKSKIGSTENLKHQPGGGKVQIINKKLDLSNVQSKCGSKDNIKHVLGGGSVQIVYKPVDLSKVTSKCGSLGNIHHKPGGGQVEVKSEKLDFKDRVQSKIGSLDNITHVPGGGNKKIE
#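 Fibril formation assay: tau K18 P301L at 15 uM with trace Alexa 594 label, heparin inducer 20 uM, pH 7 sodium acetate buffer, 37 C for 6 hr; endpoint ThT signal.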
# TRb-SRC2 inh = disrupts binding of human TR beta to SRC2; Potency, µM (series often up to 106 µM), for the others: at the top dose activity change, negative = inhibition, usual class: inhibitors; TRbeta-SRC2 peptide binding, fluorescence polarization; receptor liganded with 1 µM T3; 280,000 compounds, 0.065% hits;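 also: plate controls were bound peptide for no effect and peptide without receptor for full effect; nearly all actives have a fitted effect of over 50% in size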
# Target sequence (P10828 whole entry, looked up): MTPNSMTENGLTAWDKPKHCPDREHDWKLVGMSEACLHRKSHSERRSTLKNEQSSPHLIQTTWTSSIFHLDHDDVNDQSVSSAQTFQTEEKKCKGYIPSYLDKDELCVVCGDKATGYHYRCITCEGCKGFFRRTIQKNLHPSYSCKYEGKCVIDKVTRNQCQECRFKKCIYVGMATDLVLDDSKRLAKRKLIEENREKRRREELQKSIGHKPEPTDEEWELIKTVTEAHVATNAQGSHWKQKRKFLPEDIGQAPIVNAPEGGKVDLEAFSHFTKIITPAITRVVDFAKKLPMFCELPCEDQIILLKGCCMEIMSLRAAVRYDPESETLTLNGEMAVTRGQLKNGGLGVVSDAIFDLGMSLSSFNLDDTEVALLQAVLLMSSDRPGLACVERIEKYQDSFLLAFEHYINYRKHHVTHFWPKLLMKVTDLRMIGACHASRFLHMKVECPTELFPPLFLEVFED
#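 Compounds were added to 0.6 uM TRb ligand-binding domain and 20 nM Texas Red-labeled SRC2 peptide in Tris buffer containing 1 uM T3, incubated 5 hr at ambient temperature, then read by fluorescence polarization.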
# Tau fibril FP = inhibitors of human tau fibril formation; P10636; K18 P301L tau heparin fibrillization, Alexa594 FP, 6 h; Potency, µM (titrated, usually from 57.7 µM), inactives show top-dose activity, negative = inhibition, most hits filed as inhibitors; 280,000 compounds, 0.39% hits; also: nearly all actives have a fitted effect of over 55% in size
#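 Steps: dispense K18 P301L tau (15 uM plus 0.24 uM Alexa 594 tracer, final) in pH 7 sodium acetate; add compound; add heparin (20 uM final); incubate 6 hr, 37 C; add ThT (30 uM final); after 1 hr ambient, read FP.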
# The depositor's hits bear a star; u = inconclusive; x = no result given; ! = not confirmed by another sample; [ ] = remark or other dose. The list is not random: actives were taken first. Their share in the collection is about 3.1%. Unless noted, calls follow the shape of the dose curve; as a rule, active = well fitted curve in the direction sought with a large enough effect; inconclusive = small, poorly fitted or top-dose-only effect, or another doubt; inactive = no such curve, though single readings can be large; an effect the other way counts as inactive or inconclusive. Unless noted, % is scaled to controls: 0 for no effect and ±100 for the full control effect; potency is read from the fitted curve at half-maximal effect.
SMILES,TR SRC2 fluor cs,Tau fluor cs,Tau ThT inhib,TRb-SRC2 inh,Tau fibril FP
CCOC(=O)c1sc(NC(=O)Nc2cccc(Cl)c2)cc1C,-1%,3.5µM*[quencher],-23%,-10%,u
CN1CCSc2ccc(C(=O)Nc3cccc(F)c3)cc21,-2%,22µM*[quencher],u,9%,u
CCOC(=O)C1(CCOC)CCN(C(C)CCc2ccc(OC)cc2)CC1 (configuration not stated),-1%[53 µM],-1%,-4%,-3%[53 µM],-8%
C/C(=C\C(=O)c1ccccc1)Nc1ccc(O)cc1,-15%,u,u,u,7%
COc1ccc(CNc2ncnc3c2nc2n3CCCC2)cc1,18µM*[quencher],4%,4%,-5%,-14%
CCCCc1nc2ccc(S(=O)(=O)O)cc2[nH]1,-2%,8%,7%,3%,-3%
Cc1ccc(C(=O)N2CCc3cc(CNC(=O)CSc4ccccc4)ccc32)cc1,-6%,-18%,-17%,-5%,-3%
COc1cc(OC)cc(-c2nc3n(n2)C(c2ccccc2)C(C(N)=O)=C(C)N3)c1 (configuration not stated),-2%,-1%,-3%,5%,0%
Nc1c(N2CCCC2)cc(Cl)c2nonc12,-2%,-24%,2.8µM*,u,u
COC(=O)C1=C(CSc2nc3c(cc2C#N)CN(C)CC3)OC(N)=C(C#N)C1c1ccc(F)cc1 (configuration not stated),-3%,u,25µM*,-4%,u
COc1ccc(C(=O)NCCNc2ccccc2[N+](=O)[O-])cc1,-11%,-13%,8.9µM*,6%,-5%
COc1ccc(C(=O)CSc2n[nH]c(C)n2)cc1[N+](=O)[O-],-1%,-2%,-5%,-9%,-3%
Cc1cccc(CNc2cc(-c3ccoc3)ncn2)c1,3%,-29%,18µM*,-4%,u
COCCOCCOCCOC,-2%[201 µM],x,x,8%[201 µM],x
CC(C)NC(=O)c1sc2nc3c(c(-c4cccs4)c2c1N)CN(C)CC3,-3%,-20%,u,-2%,-3%
O=C(c1ccccc1)c1coc2c1C(=O)c1ccccc1C2=O,-1%,u,13µM*,4%,-12%
O=C(/C=C/c1ccc(Br)cc1)NC(=S)NNC(=O)c1ccco1,-1%,-29%,16µM*,-6%,1%
NC(=S)n1[nH]c(-c2ccc([N+](=O)[O-])cc2)c(N=Nc2cccc([N+](=O)[O-])c2)c1=O,-14%,u,11µM*,3%,-10%
Cc1cc(Nc2cccc(C(F)(F)F)c2)nc2ccc(NC(=O)c3ccc(N(C)C)cc3)cc12,-7%,3.5µM*[quencher],3.5µM*,2%,-9%
O=C(Nc1ccccc1)Nc1ncc([N+](=O)[O-])s1,-5%,u,18µM*,1%,1%
COc1ccc(-c2cc(C(=O)NCc3cccs3)no2)cc1,-1%,0%,-6%,5%,6%
O=C1NN(c2ccccc2)C(=O)/C1=C/c1ccc(Sc2ccc(Cl)cc2)o1,-1%,u,11µM*,2%,-17%
C(=Nc1ccc(N2CCOCC2)cc1)c1c[nH]c2ccccc12,-2%,u,25µM*,u,-10%
CCCCCCCCCCCCCCC/C=C/[C@@H](O)[C@H](NC(=O)CCCCCCCCCCCCC)OC (tested in a mixture with another compound),-5%,-5%,0%,-3%,-5%
O=C1C=C(N2CCN(C3=CC(=O)CCC3)CC2)CCC1,0%,-26%,25µM*,-4%,u
SMILES,TR SRC2 fluor cs,Tau fluor cs,Tau ThT inhib,TRb-SRC2 inh,Tau fibril FP
O=C(Nc1ccc(O)cc1)/C(=C\c1ccncc1)NC(=O)c1ccccc1,-1%,11%,14%,-7%,10%
O=C(/C=C/c1ccc(OCc2ccccc2)c(OCc2ccccc2)c1)c1cccnc1,1122µM*[quencher],-4%,4%,-12%,-8%
CN(C)c1ccc(/C=N/NC(=O)c2cc(-c3ccc4c(c3)OCO4)n[nH]2)cc1,-3%,u,2.5µM*,-2%,11%
O=C(CN1CCN(Cc2ccc(Cl)cc2)CC1)N/N=C/c1ccccc1F,-1%,9%,2%,-2%,10%
O=C(Nc1nccs1)c1cn(-c2ccccc2)nc1-c1ccncc1,-2%,-14%,-17%,10%,-16%
COc1ccc(N2C(=O)CSC23C(=O)N(CC(=O)NCc2ccccc2)c2ccccc23)cc1 (configuration not stated),5%,-9%,0%,-2%,-1%
CCCc1cc(-c2n[nH]c(C)c2-c2ccc(C(=O)OCC)o2)c(O)cc1O,-6%,14µM*[quencher],-9%,2%,u
CC(=O)Oc1ccccc1N(C(C)=O)S(=O)(=O)c1cccc([N+](=O)[O-])c1,3%,-2%,-13%,-4%,-2%
O=C(NCCc1nc2ccccc2[nH]1)c1cccc(Br)c1,-2%,-8%,-5%,4%,4%
Cc1ccc(C)c2nc3sc(C(=O)N4CCOCC4)c(N)c3cc12,-6%,-6%[2.34 µM],-4%,2%,-8%[2.34 µM]
C/C(=N\NC(=O)c1cc2ccccc2cc1O)c1cc2ccccc2o1,40µM*[quencher],u,3.5µM*,u,6%
O=C1N=c2ccccc2=C1c1sc(NS(=O)(=O)Cc2ccccc2)nc1O,-7%,-20%,7.9µM*,3%,6%
Cc1ccc(N=Nc2ccc(N)cc2C)c(S(N)(=O)=O)c1,-4%,u,14µM*,-7%,15%
O=C1C(SCCO)=C(SCCO)C(=O)c2ccccc21,14µM*![quencher],2µM*[quencher],14µM*,u,2.5µM*
CCCCn1c(=O)c(CCC(=O)OCC(=O)Nc2ccc(F)c(Cl)c2)nc2ccccc21,-1%,-23%,4%,7%,-12%
COc1cc(NS(=O)(=O)c2ccc(Nc3nc(-c4cccc([N+](=O)[O-])c4)cs3)cc2)nc(OC)n1,-8%,u,18µM*,3%,u
CCCN(CCC)C(=O)c1cc([N+](=O)[O-])cc2c1-c1ccc([N+](=O)[O-])cc1C2=C(C#N)C#N,-1%,u,32µM*,-1%,u
COc1ccc2nc(N3CCC(C)CC3)c(C#N)cc2c1,-5%,u,35µM*,-1%,u
C/C(=N\Nc1ccc(C(=O)O)cc1)c1ccc2c(c1)Nc1ccccc1S2,-5%,13µM*[quencher],3.5µM*,-8%,-10%
COc1cc([N+](=O)[O-])cc(/C=N/NC(=O)c2cccnc2)c1O,-11%,-18%,u,0%,6%
